Screens as filed in PubChem BioAssay.
Shown are actives, neighbours in structure and some others; about 12% of the full set was active somewhere.
JMJD2A Tudor – qHTS Assay for Inhibitors of JMJD2A-Tudor Domain | AlphaScreen JMJD2A-Tudor / H3K4me3 peptide binding | Potency, µM (doses to about 114 µM), for the others: top-dose activity change, negative = inhibition, most hits filed as inhibitors | 390,000 tested, 4.4% active | AID 504339, 2011; further: on the % scale 0 is the no-effect control and ±100 the full control effect; nearly all actives have a fitted effect of over 50% in size
Target sequence (O75164 whole entry, looked up, the tested form may be a part): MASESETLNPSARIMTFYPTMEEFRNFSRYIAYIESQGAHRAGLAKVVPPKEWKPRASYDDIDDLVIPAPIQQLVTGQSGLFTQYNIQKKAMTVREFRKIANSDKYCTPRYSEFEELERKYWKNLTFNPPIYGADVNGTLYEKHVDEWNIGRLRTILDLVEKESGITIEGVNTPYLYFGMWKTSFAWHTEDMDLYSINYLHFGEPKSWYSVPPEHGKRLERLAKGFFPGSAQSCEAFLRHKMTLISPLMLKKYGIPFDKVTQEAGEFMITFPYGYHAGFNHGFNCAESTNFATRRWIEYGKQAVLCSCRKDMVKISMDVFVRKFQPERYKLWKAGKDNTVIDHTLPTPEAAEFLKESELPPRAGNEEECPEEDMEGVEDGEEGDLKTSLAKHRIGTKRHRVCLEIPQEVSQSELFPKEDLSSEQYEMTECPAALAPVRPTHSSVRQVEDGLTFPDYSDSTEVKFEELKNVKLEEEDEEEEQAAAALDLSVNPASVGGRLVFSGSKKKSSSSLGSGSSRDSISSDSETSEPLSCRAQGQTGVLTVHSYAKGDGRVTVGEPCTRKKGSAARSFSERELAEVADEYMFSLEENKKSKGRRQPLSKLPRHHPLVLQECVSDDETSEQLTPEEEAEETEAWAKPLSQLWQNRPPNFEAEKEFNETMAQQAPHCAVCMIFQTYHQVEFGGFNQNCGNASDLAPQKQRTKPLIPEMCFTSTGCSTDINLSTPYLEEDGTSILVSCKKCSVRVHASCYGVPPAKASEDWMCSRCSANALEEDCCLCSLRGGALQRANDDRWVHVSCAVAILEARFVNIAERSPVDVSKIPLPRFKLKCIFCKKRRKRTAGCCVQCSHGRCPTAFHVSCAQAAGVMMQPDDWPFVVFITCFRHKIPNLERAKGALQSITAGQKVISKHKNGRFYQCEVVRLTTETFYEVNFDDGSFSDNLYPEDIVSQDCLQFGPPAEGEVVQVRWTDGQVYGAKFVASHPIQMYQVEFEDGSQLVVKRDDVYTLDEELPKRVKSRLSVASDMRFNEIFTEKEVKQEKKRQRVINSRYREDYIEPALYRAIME
TDP1 inh – qHTS Assay for Inhibitors of Tyrosyl-DNA Phosphodiesterase (TDP1) | recombinant TDP1, AlphaScreen DNA substrate cleavage | 350,000 tested, 0.28% active | Potency, µM (series often up to 130 µM), without a hit: at the top dose activity change, negative = inhibition, hits mostly inhibitors; further: on the % scale 0 is the no-effect control and ±100 the full control effect; nearly all actives have a fitted effect of over 40% in size
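Recombinant E. coli-expressed Tdp1 (1 nM) preincubated with compound 15 min at RT, then 5'-biotin/3'-phosphotyrosine-FITC DNA substrate (15 nM) added for 5 min. AlphaScreen beads (10 ug/ml) added, 10 min RT; tyrosine-FITC cleavage read as signal loss.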
G9a inh – qHTS Assay for Inhibitors of Histone Lysine Methyltransferase G9a. G9a H3K9 monomethylation, AlphaScreen, 2 h. Potency, µM (doses to about 102 µM), for the others: at the highest dose activity, negative = inhibition, most hits filed as inhibitors. 350,000 tested, 8.8% active. AID 504332, 2011; further: on the % scale 0 is the no-effect control and ±100 the full control effect; nearly all actives have a fitted effect of over 75% in size
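G9a (20 nM) was preincubated 15 min with compound, then reacted 2 h at room temperature with 500 nM biotin-H3K9 peptide and 20 µM SAM. Monomethyl-H3K9 detected by AlphaScreen using anti-H3K9me1 antibody.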
HP1b chromo inh – HTS for Inhibitors of HP1-beta Chromodomain Interactions with Methylated Histone Tails; AlphaScreen HP1-beta / biotin-H3K9me3 peptide binding; Potency, µM (series often up to 114 µM), inactives show top-dose activity change, negative = inhibition, most hits filed as inhibitors; 390,000 tested, 0.56% active; AID 540317, 2011; further: nearly all actives have a fitted effect of over 70% in size
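HP1-beta protein (50 nM final) preincubated 30 min at room temperature with biotinylated H3(1-18)K9me3 peptide (50 nM) in PBS pH 7.4, 0.01% Tween-20, then compound added for 30 min. AlphaScreen streptavidin donor/nickel chelate acceptor beads (10 ug/mL final), 30 min dark, luminescence read.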
Sfp inh – qHTS Assay for Inhibitors of Bacillus subtilis Sfp phosphopantetheinyl transferase (PPTase) | 4'-phosphopantetheinyl transferase ffp (Bacillus subtilis), Q9F4F7 | Biochemical Sfp PPTase activity, qHTS | Potency, µM, for the others: largest response in the series, negative = inhibition, usual class: inhibitors | 310,000 tested, 3.5% active | AID 1490, 2009;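 further: the enzyme is Sfp with the accession as filed and its product quenches rhodamine fluorescence; 0% = enzyme reaction without inhibitor and -100% = no enzyme wells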
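Buffer: 50 mM Hepes-Na pH 7.6, 10 mM MgCl2, 0.01% Nonidet P-40, 0.01% BSA. Enzyme 15 nM, pre-exposed to compound 15 min; substrates then added and fluorescence change tracked over 30 min.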
BAZ2B block – qHTS Assay for Inhibitors of BAZ2B | Bromodomain adjacent to zinc finger domain protein 2B (Homo sapiens), Q9UIF8 | AlphaScreen BAZ2B-H3K14Ac peptide displacement | Potency, µM (doses to about 114 µM), inactives show at the top dose activity change, negative = inhibition, most hits filed as inhibitors | 360,000 tested, 4.4% active | AID 504333, 2011; further: on the % scale 0 is the no-effect control and ±100 the full control effect; nearly all actives have a fitted effect of over 60% in size
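AlphaScreen luminescence quantifies BAZ2B engagement of H3K14Ac peptide; the protein and biotinylated peptide are both at 50 nM final, buffer PBS pH 7.4 with 0.01% Tween-20, all steps at room temperature.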
An asterisk follows results filed as active; ? = inconclusive; . = no result given; [ ] = dose if it differs, or a comment. The call rests on the fitted dose curve; in most records, active means well fitted curve in the direction sought with a large enough effect; inconclusive means small, poorly fitted or top-dose-only effect, or another doubt; inactive means no such curve, though single readings can be large; an effect the other way counts as inactive or inconclusive. Potency means the concentration at half of the fitted maximal effect.

SMILES	JMJD2A Tudor	TDP1 inh	G9a inh	HP1b chromo inh	Sfp inh	BAZ2B block
CC(C)N1CCN(C(=O)c2cccc(Cl)c2)CC1	14µM*	.	25µM*	?	-16%	?
Cc1ccnc(NC(=O)c2cccc(S(=O)(=O)Nc3ccc(C)cc3C)c2)c1	-24%	2%	.	1%	.	.
CC(=O)Nc1ccc(N/C=C/C(=O)c2ccc(Cl)cc2)cc1	-9%	32µM*	-4%	21%	0%	-11%
Cc1ccc(/C=C(\C#N)c2nc(-c3cc4c(ccc5ccccc54)oc3=O)cs2)cc1	-1%	0%[12.3 µM]	-28%[59 µM]	29%	.	-1%
Fc1ccccc1CNCCC(Cc1ccccc1)c1ccc2c(c1)OCO2 (stereo not given)	-24%	5%	?	-4%	-3%	-31%
C[C@@H]1O[C@@H](OC2C(O)C(OCCc3ccc(O)c(O)c3)OC(CO)C2OC(=O)/C=C/c2ccc(O)c(O)c2)[C@H](O)[C@H](O)[C@H]1O (stereo not given in full)	.	.	?	.	.	32µM*
COc1ccccc1CNC(=O)c1ccc(-c2ccccc2)cc1	-6%	3%	45µM*	33%	?	-5%
O=C(N/N=C/c1ccccn1)c1ccncc1	?	.	?	29%	20µM*	16µM*
CCC(C)N(C)C1CCN(C(=S)Nc2cccc(SC)c2)CC1 (stereo not given)	-25%	-1%	?	16%	56µM*	-12%
CN1CCN(C2=NC(=O)/C(=C/c3ccccc3OS(=O)(=O)c3ccccc3)S2)CC1	-13%	.	45µM*	-1%	20µM*	-14%
O=C(Nc1nnc(-c2ccco2)o1)c1ccc(N2C(=O)CCC2=O)cc1	28µM*	0%	-26%	27%	79µM*	18µM*
COc1ccccc1N1CCN(C(=O)c2ccc3[nH]c4c(c3c2)CC(C)CC4)CC1 (stereo not given)	?	14%	?	?	-2%	40µM*
COc1ccc(OCC(=O)Nc2ccc(S(=O)(=O)N3CCN(C)CC3)cc2)cc1	-12%	0%	-32%	25%	-1%	-22%
CSc1ccccc1NC(=O)CNCCCN1CCOCC1	0.11µM*	-9%	3.5µM*	-26%[57 µM]	?	56µM*
COc1ccc(C(=O)n2nnc3ccccc32)cc1OC	-7%	0%	45µM*	56%	-16%	5%
CCOC(=O)N1CCC(Nc2c([N+](=O)[O-])cc(C(=O)O)cc2[N+](=O)[O-])CC1	-13%	.	3%[0.501 µM]	37%	-6%	-8%
COCCOC(=O)c1c(NC(=O)CSc2cccc[n+]2[O-])sc(C(N)=O)c1C	-17%	-1%	2.5µM*	32%	11%	?
CC(=O)NCCOc1cccc(OCCNC(C)=O)c1	-14%	-2%	11%[59 µM]	35%	18%	7%
COc1ccc(NC(=O)c2ccccc2Cl)c(NC(=O)c2ccco2)c1	-13%	8%	?	27%	8%	-24%
Cc1ccsc1CCN1C(=O)N(c2ccccc2)C(=O)C1CC(=O)Nc1ccc(Cl)cc1 (stereo not given)	-17%	-4%	-35%[59 µM]	27%	.	-13%
COc1ccc(/C=N/Nc2nc(N3CCCC3)nc(N3CCCC3)n2)cc1O	-19%	4%	3.5µM*	30%	14%	9%
Cc1c(Br)c(C(F)(F)F)nn1CC(=O)NCc1ccccc1	8%	8%	16%[59 µM]	25%	7%	9%
O=S(=O)(c1cccc2nsnc12)N1CCc2ccccc21	?	9%	?	-14%	-8%	71µM*
CCCC(=O)NNC(=O)CC(=O)Nc1ccccc1C(=O)O	-13%	1%	50µM*	4%[57 µM]	22%	-21%
O=C(O)C(Cc1ccccc1)n1c(=S)[nH]c2ccccc2c1=O (stereo not given)	14µM*	-1%	?	48%	3%	-10%
